Shown are actives, neighbours in structure and some others; about 14% of the full set was active somewhere.
Pf growth 48h = P. falciparum growth inhibition at 48 hours (one generation) | Potency, µM (doses to about 28.7 µM), inactives show at the top dose activity change, negative = inhibition, usual class: inhibitors | hit rate 5.9% among 310,000 | P. falciparum luciferase growth in erythrocytes, 48 h; note: potency is the fitted concentration of half-maximal effect
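Erythrocytes infected with P. falciparum carrying an integrated firefly luciferase reporter (2% hematocrit, 0.1% parasitemia final) were exposed to compounds in RPMI 1640 with 0.5% Albumax at 37 C, 5% CO2. Growth inhibition was scored as reduced luminescence.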
HCV inh = HCV inhibition. Huh7.5.1 HCVcc-Cre infection, luciferase reporter, 44 h. AID 651820. Potency, µM (highest dose often 41.8 µM), inactives show at the highest dose activity change, negative = inhibition, usual class: inhibitors. hit rate 3.4% among 340,000; note: potency is the fitted concentration of half-maximal effect
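Whole-lifecycle infectious HCVcc-Cre system; cells 1,000/well, compound then virus (~0.5 moi) added 4 h after plating, 44 h culture. Luciferase read 15 sec following 15 min substrate incubation, room temp.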
Lassa entry inh = Lassa virus entry inhibition; Lassa virus pseudotype entry inhibition, cell reporter; Potency, µM (series often up to 37.9 µM), for inactives: at the top dose activity change, negative = inhibition, actives largely listed as inhibitors; hit rate 1.2% among 300,000; calls by dose curve; tested in HEK293 cells; note: potency is the fitted concentration of half-maximal effect; nearly all actives have a fitted effect of over 50% in size
HCMV antiviral = blocks human cytomegalovirus replication; hit rate 4.5% among 410,000; AID 1259415; HFF cells, HCMV-luciferase reporter, 72 h; hits give low values; activity change, negative = inhibition, % at 57.5 µM; in the data active = activity change below about -60%; inconclusive = no clear call, values can overlap the other calls; inactive = above about -39%
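Two-dose cell screen: HFF monolayers treated with compounds and infected with luciferase-expressing HCMV at 1 PFU/cell, 72 h at 37C, then lysed for luciferase measurement.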
Pf growth 96h = P. falciparum growth inhibition at 96 hour, primary screen for plastid delayed-death inhibitors. P. falciparum luciferase reporter growth, 96 h. Potency, µM (doses to about 28.7 µM), for the others: at the top dose activity change, negative = inhibition, hits mostly inhibitors. hit rate 6.9% among 320,000. AID 504834; note: potency is the fitted concentration of half-maximal effect
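P. falciparum expressing integrated firefly luciferase grown in erythrocytes (2% hematocrit, 0.05% parasitemia final) with compounds for 96 hours at 37 C, 5% CO2. Growth inhibition read as loss of luminescence after adding luciferase detection reagent.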
Marburg entry inh = blocks Marburg virus binding to or entry into cells | Marburg virus pseudotyped entry inhibition, cell reporter | AID 540276 | hit rate 1.8% among 300,000 | Potency, µM (highest dose often 37.8 µM), for the others: at the top dose activity change, negative = inhibition, actives largely listed as inhibitors; calls by dose curve; tested in HEK293 cells; note: potency is the fitted concentration of half-maximal effect
* = called active by the depositor; ? = inconclusive; . = no result shown; [ ] = another dose, or the depositor's remark. Unless noted, calls come from the whole dose curve; as a rule, active = well fitted inhibition curve with a large enough effect; inconclusive = small, poorly fitted or top-dose-only effect, or another doubt; inactive = no such curve, though single readings can be large or run the other way. % is set by controls: 0 for no effect and ±100 for the full control effect.

SMILES | Pf growth 48h | HCV inh | Lassa entry inh | HCMV antiviral | Pf growth 96h | Marburg entry inh
COc1cc2c(cc1NC(=O)CCCN1C(=O)CCC1=O)oc1ccccc12 | 40% | 11µM* | 14% | 25 | -4% | 8%
COc1ccc(F)c(CN(C)CC2CCCN(CCc3ccc(F)cc3)C2)c1 (stereo not drawn) | ? | ? | ? | -15 | ? | 11µM*
CCCn1cc(S(=O)(=O)CC(=O)Nc2ccc(OC)cc2OC)c2ccccc21 | ? | ? | -12% | . | ? | -17%
Cc1cc(C)c(S(=O)(=O)NCc2ccc3c(c2)cc(C)n3C)c(C)c1 | -11% | ? | . | -93* | -2% | .
CC(C)Oc1ccc(C(=O)Nc2nc3ccccc3[nH]2)cc1 | -94% | ? | 1.1µM* | -60* | -39% | ?
COc1ccc(NC(=O)c2cc(Br)ccc2Cl)c([N+](=O)[O-])c1 | -7%[5.75 µM] | -3% | -13% | -63* | 1% | -10%[46.1 µM]
NCCO/C=C/[C@H](N)C(=O)O | 5% | . | . | . | 10% | .
Cc1cc2c(cc1C)CSC(c1c(O)ccc3ccccc13)SC2 | 12µM* | ? | ? | -74* | . | ?
CN(C)c1cccc(C(=O)OCC(=O)N(C)c2ccccc2)c1 | -3% | 5% | 14%[46.1 µM] | ? | 11% | ?
COc1ccc(Sc2ccc(-c3nc4cnccn4c3NC3CCCCC3)cc2OC)cc1 | . | -9% | . | 4 | . | .
COc1ccc(CNC(=O)C2CCCN(S(=O)(=O)N(C)c3ccc(F)cc3)C2)cc1OC (stereo not drawn) | . | . | -9%[46.1 µM] | ? | . | .
O=C(C1CCN(S(=O)(=O)c2cccc3cccnc23)CC1)N1CCN(C2CCCCC2)CC1 | ? | ? | . | . | 15% | 1%
CC1CC(N(C(=O)c2ccc(Cl)cc2)c2ccccc2)c2ccccc2N1C(=O)c1ccco1 (stereo not drawn) | . | 10µM* | 20µM* | -27 | 9.3µM* | ?
COc1ccc(S(=O)(=O)Nc2ccc3c(c2)OCO3)cc1OC | 20% | 4% | 5% | 36 | ? | -17%
C/C(=N\NC(=O)c1ccc(O)cc1)c1cccc(NC(=O)c2ccccc2C)c1 | 33% | 17% | ? | 11 | ? | -25%
O=S(=O)(c1ccc2c(c1)oc1ccccc12)N1CCOCC1 | 13µM* | ? | 5% | 3 | 20% | -17%
COc1cccc(C(C)(O)c2nc(-c3cccs3)cs2)c1 (stereo not drawn) | . | . | . | -79* | . | .
CN1OC[C@@H]2CN3C(=O)N(c4cccc5ccccc45)c4ccccc4[C@@H]3C[C@@H]21 | . | . | . | -102* | . | .
N/C(=N\OC(=O)c1ccc([N+](=O)[O-])cc1Cl)c1ccccn1 | 117% | ? | ? | -72* | ? | ?
COc1cccc(/C(O)=C2\C(=O)C(=O)N(c3ccccn3)[C@H]2c2ccccc2OC)c1 | . | . | . | . | . | 1%
Cc1ccc(S(=O)(=O)N2CCC(C(=O)NCC3CCCCC3)CC2)cc1 | -30% | ? | -27%[46.1 µM] | -16 | ? | 15%[46.1 µM]
Cc1cccc(OC2CCN(Cc3nc(CC4CC4)no3)CC2)c1 | 9% | 5% | 0%[46.1 µM] | 65 | 4.7µM* | -15%[46.1 µM]
O=C(N/N=C/c1cccc(O)c1)c1ccc(COc2cccc3cccnc23)cc1 | -16% | ? | . | 4 | ? | .
Cc1cccc(Cn2cccc2CNS(=O)(=O)c2ccc(C)c(C)c2)c1 | . | . | 22%[46.1 µM] | 12 | . | .
COc1cc(SC#N)ccc1N=Cc1c(C)[nH]n(-c2ccc(Cl)cc2)c1=O | 2.1µM* | 12% | 1% | 21 | 2.1µM* | ?

Bioassay records as filed in PubChem.
